# Bioassay records from PubChem.
# PNC assembly inh: perinucleolar compartment assembly inhibition | activity change (PNC), negative = inhibition, % at 10 µM | PC3M PTB-GFP, PNC prevalence imaging, 16 h; active compounds read low | hit rate 3.1% among 140,000;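 active means readout at or below -70, meaning at least 70% loss of cells showing the perinucleolar compartment, a nuclear body marking cancer cells; inconclusive means readout between -30 and a set limit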;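 further: plate controls were DMSO wells for no effect and camptothecin positive control wells for full effect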
#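 Read-out is percentage of cells bearing a perinucleolar compartment, from automated 20x imaging of fixed, Hoechst-stained PC3M PTB-GFP cells. Cells were seeded 4 h, then exposed 16 h to compound (23 nl of library stock) in duplicate plates.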
# ALOX15B inhib: blocks human 15-lipoxygenase 2 activity | O15296 | purified 15hLO-2, xylenol orange hydroperoxide absorbance | Potency, µM (highest dose often 57.1 µM), inactives show top-dose activity change, negative = inhibition, actives largely listed as inhibitors | hit rate 0.56% among 110,000 | AID 881; further: potency means the concentration at half of the fitted maximal effect; nearly all actives have a fitted effect of over 60% in size
#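 Purified human 15hLO-2 (50 nM final) preincubated with compounds 15 min at room temperature in 25 mM Hepes pH 7.5, 0.01% Triton X-100, then 45 uM arachidonic acid added for 90 min; hydroperoxide detected via ferrous/xylenol orange, 573/405 nm absorbance ratio.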
# ALOX12 inhib: blocks human 12-lipoxygenase activity; Potency, µM (doses to about 57.1 µM), for the others: at the top dose activity change, negative = inhibition, hits mostly inhibitors; AID 1452; purified 12-hLO, xylenol orange hydroperoxide absorbance; P18054; hit rate 0.12% among 150,000; further: potency means the concentration at half of the fitted maximal effect; nearly all actives have a fitted effect of over 55% in size
# Target sequence (P18054 whole entry, looked up): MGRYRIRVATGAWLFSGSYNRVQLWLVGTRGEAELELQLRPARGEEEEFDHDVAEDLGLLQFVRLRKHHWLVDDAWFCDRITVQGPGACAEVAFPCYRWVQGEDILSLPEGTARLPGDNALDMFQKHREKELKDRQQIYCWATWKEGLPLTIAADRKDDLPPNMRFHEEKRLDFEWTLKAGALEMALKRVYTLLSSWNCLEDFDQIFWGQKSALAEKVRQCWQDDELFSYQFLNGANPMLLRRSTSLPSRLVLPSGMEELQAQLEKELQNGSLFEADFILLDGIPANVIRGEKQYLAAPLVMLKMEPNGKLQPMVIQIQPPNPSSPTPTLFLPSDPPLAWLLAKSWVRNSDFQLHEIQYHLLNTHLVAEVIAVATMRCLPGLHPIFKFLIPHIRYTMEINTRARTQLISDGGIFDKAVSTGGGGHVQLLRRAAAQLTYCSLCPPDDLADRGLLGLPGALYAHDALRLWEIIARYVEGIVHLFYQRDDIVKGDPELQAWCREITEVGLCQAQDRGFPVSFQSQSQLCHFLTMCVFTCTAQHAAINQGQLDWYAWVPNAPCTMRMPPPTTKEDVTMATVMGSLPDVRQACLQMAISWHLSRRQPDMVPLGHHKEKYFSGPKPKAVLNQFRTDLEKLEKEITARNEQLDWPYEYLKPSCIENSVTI
#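 150 nM 12hLO, 25 mM Hepes pH 7.0 + 0.01% Triton X-100; cpd preinc 15 min RT; 40 uM arachidonic acid, 30 min RT; Fe-XO 30 min; A573/A405 ratio as read-out.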
# An asterisk follows results filed as active; ? = inconclusive; · = not tested or not shown; [ ] = remark or other dose. Most compounds without a hit are left out; they make up all but 3.2% or so of the library. Unless noted, the call rests on the fitted dose curve; in most records, active means well fitted curve in the direction sought with a large enough effect; inconclusive means small, poorly fitted or top-dose-only effect, or another doubt; inactive means no such curve, though single readings can be large; an effect the other way counts as inactive or inconclusive. Unless noted, on the % scale 0 is the no-effect control and ±100 the full control effect.
SMILES,PNC assembly inh,ALOX15B inhib,ALOX12 inhib
CCOC(=O)Cc1csc(NC(=O)CSc2ncnc3c2cnn3-c2ccccc2Cl)n1,-16,-4%,-5%
CN(C)c1ccnc(-c2cccc(NS(C)(=O)=O)c2)n1,·,-1%,2%
CCOc1ccc(NC(=O)CSc2nnc(C(C)C)n2CC)cc1,-119*,·,-3%
CC(=O)OC1CC(C)OC(C)O1 (stereo unspecified),·,-1%,0%
N#CCCn1c(=O)c(-c2ccc(Cl)cc2)nc2cnc(OCc3ccccc3)nc21,·,3%,0%
COC(=O)Cn1c(=NC(=O)CN2C(=O)CCC2=O)sc2cc(S(N)(=O)=O)ccc21,-5,·,-2%
COC(=O)N1CCC2(CCCN(C(=O)Nc3ccc(OC)cc3)C2)CC1,·,0%,-2%
COc1ccc(OC)c(NC(=O)CSc2ncccc2C(=O)O)c1,?,12%[2.29 µM],-1%
CCOC(=O)C1CCN(C(=O)c2cc3cc4cc(OC)ccc4nc3o2)CC1,4,1%,3%
O=C(CCC1CCCCC1)NC1=NCCS1,-89*,·,-1%
O=C(N1CCN(c2ccc(F)cc2)CC1)C1(c2cccs2)CCOCC1,2,·,-1%
COc1ccccc1NC(=S)NCCc1ccc(Cl)cc1,74,?,14µM*
CNS(=O)(=O)c1cccc(C(=O)Nc2cccnc2)c1,8,-8%,-2%
CCCn1c(C)nc2c(NCCO)nc(C)nc21,·,12%,-5%
O=C(COC(=O)[C@H](Cc1ccccc1)NC(=O)c1ccco1)NC(c1ccccc1)c1ccccc1,?,3%,-2%
O=c1c(-c2ccnn2-c2cccc(Cl)c2)cnc2n1CCS2,-81*,-3%,-3%
COc1ccc(-c2nc(CSCC(=O)NCc3ccc4c(c3)OCO4)c(C)o2)cc1OC,-92*,·,-4%
CCCCCCCCNC(C)C(O)c1ccc(SC(C)C)cc1 (stereo unspecified),-115*,30%,-2%
O=C(NCc1ccccc1)c1ccc(N2C(=O)C3CCCCC3C2=O)cc1 (stereo unspecified),33,·,-1%
Cc1cc(NC(=O)c2c(Cl)cnn2C)no1,?,-3%,-5%
O=C(Nc1cccnc1)c1cnc2ccccc2n1,-88*,-1%,-3%
COc1ccc(OCc2nnc(SC3CCOC3=O)n2-c2ccccc2)cc1 (stereo unspecified),?,2%,3%
C=C1CCC(=O)C(C)CCC2C1CC2(C)C (stereo unspecified),·,3%,4%
COc1ccc(Cl)cc1NC(=O)C(C)N(C)Cc1cccc(Cl)c1Cl (stereo unspecified),-101*,·,1%
CC(C)=CC[N+]1(C)CCCCC1,15,·,-7%
SMILES,PNC assembly inh,ALOX15B inhib,ALOX12 inhib
CN(C)C(=O)COC(=O)c1ccccc1Nc1ccc(SC(F)F)cc1,-105*,·,-12%
COc1ccc(/C=C/C(=O)OCC(=O)Nc2ccc(OC)c(S(=O)(=O)N3CCCCC3)c2)cc1,4,·,-2%
COC(=O)/C(=C1/Oc2ccc(C(C)(C)C)cc2S1)C(F)(F)F,?,·,3%
O=C1C2C3C=CC(C3)C2C(=O)N1c1cccc(N2C(=O)C3C4C=CC(C4)C3C2=O)n1 (stereo unspecified),-99*,7%,2%
O=C1CCCN1CC(O)CS(=O)(=O)c1ccc(Cl)cc1 (stereo unspecified),-5,5%,2%
COC(=O)c1ccccc1NC(=O)CSc1nc(-c2ccco2)cc(C(F)(F)F)n1,-82*,4%,-1%
c1ncc(-c2ccc3c(c2)OCO3)c(NCCc2cnc[nH]2)n1,·,48%,-1%
O=C1SC(SCc2ccccc2)=N/C1=C\c1ccco1,12,?,?
Cc1cccc(C(=O)Nc2ccccc2SCC(=O)Nc2ccc(C)c(Cl)c2)c1,2,·,2%
O=c1c2ccccc2n2c(-c3ccc(F)cc3)nnc2n1Cc1ccccc1,-102*,·,1%
CCCCOc1ccc(-n2nc(C)cc2C)nn1,?,9%,-4%
O=C1C2CC=C(Cl)CC2C(=O)N1CN(Cc1ccco1)CN1C(=O)C2CC=C(Cl)CC2C1=O (stereo unspecified),-96*,-6%,-16%
CC/C(O)=C1\C(=O)CC(c2ccccc2)CC1=NCCc1c(C)[nH]c2ccc(C)cc12 (stereo unspecified),-14,·,0%
NCCCCNS(=O)(=O)c1ccc2c(Cl)cccc2c1,·,33%,-5%
Cc1cccc(NC(=S)N(CCN(C)C)Cc2cc3cc(C)cc(C)c3[nH]c2=O)c1,3,·,-5%
CNC(=O)[C@H](C)/C=C/C(NC(=O)OCc1ccccc1)c1ccc(C(=O)OC)cc1 (stereo partly specified),·,5%,0%
COc1ccc(CC(=O)NCc2nnc(SCc3ccc(C)cc3)n2C)cc1,-92*,·,0%
CCn1c2ccccc2c2nnc(SCC(=O)Nc3c(C)n(C)n(-c4ccccc4)c3=O)nc21,-21,-3%,-10%
COc1cc(NC(=O)CCc2ccccc2)nc(OC)n1,?,1%,-5%
CCNC(=S)N/N=C(\C)c1ccc(N2CCOCC2)cc1,-19,·,-6%
COc1ccc(-c2nc3cnc(Nc4cccc(OC)c4)nc3n(C3CC3)c2=O)cc1,·,2%,·
Cn1c(=O)[nH]c(Nc2ccc(F)cc2)c([N+](=O)[O-])c1=O,-109*,·,1%
CCCC(=O)N(CCN(C(=O)CCC)c1ccccc1)c1ccccc1,-100*,·,2%
O=c1c(-c2ccc(Cl)cc2)nc2cnc(N3CCNCC3)nc2n1CCc1ccccc1,·,28%,·
CCCCCCCCCCCCCCCC(=O)N[C@@H](COP(=O)(O)O)C(=O)O,·,·,2%
SMILES,PNC assembly inh,ALOX15B inhib,ALOX12 inhib
O=C(COc1ccc2c(c1)CCC2)NCc1ccc(Cl)cc1,?,·,-3%
O=C(CNCCC1=CCCCC1)Nc1ccccc1N1CCCCC1,-29,32%,?
Cc1cc(C(=O)N/N=C/c2ccc(C)o2)c2ccccc2n1,-94*,·,3%
CCCNC(=O)Cn1nc([N+](=O)[O-])c([N+](=O)[O-])c1C,-10,·,-9%
COc1ccc(S(=O)(=O)N2CCCC(C(=O)NCc3ccncc3)C2)cc1 (stereo unspecified),?,-6%,4%
CCOC(=O)Cc1csc(NC(=O)c2c(-c3ccccc3)noc2C)n1,?,7%,-3%
N#Cc1c(NC(=O)CSc2nc(N)cc(=O)[nH]2)sc2c1CCCCCC2,-27,-18%,-2%
Cc1ccc(NC(=O)CCCC(=O)O)c(Br)c1,-27,4%,-4%
COc1cccc(Cn2c(=O)c(-c3ccccc3)nc3cncnc32)c1,·,9%,·
Cc1ccc(C)c(/C(=N\N=C(N)N)C2CC2)c1,·,8%[11.4 µM],2%[11.4 µM]
COC(=O)C1CC(=O)c2ccsc2C1 (stereo unspecified),-109*,·,-2%
